Hits are enriched below; roughly 3.5% of the tested compounds scored in any of these assays.
TEAD-YAP block: TEAD-YAP interaction inhibition, primary screen, TEAD-YAP interaction inhibitor project, luminescence, HEK-TIYL cells. TEAD-Gal4/YAP UAS-luciferase luminescence. inhibition, % at 9.12 µM. 1.4% of 640,000 active. AID 1259422, 2018; in the data active means inhibition above about 32%
MITF primary: MITF inhibitors, primary screen, biochemical, AlphaScreen, human. Microphthalmia-associated transcription factor (Homo sapiens), O75030. AlphaScreen MITF homodimerization, bead proximity signal. 0.91% of 650,000 active. AID 1259374, 2018. inhibition, % at 2.6 µM; in the data active means inhibition above about 50%
GPR151 activ: activators of human GPR151, primary screen, cell-based, PathHunter beta-arrestin, luminescence | PathHunter beta-arrestin GPR151 cells | 1% of 650,000 active | G-protein coupled receptor 151 (Homo sapiens), Q8TDV0 | activation, % at 11.2 µM; in the data active means activation above about 4.9%
FBW7 act: FBW7 E3 ligase activators, primary screen, biochemical, AlphaScreen, human; F-box/WD repeat-containing protein 7 (Homo sapiens), Q969H0; AlphaScreen FBW7–phospho-cyclin E peptide binding, activator screen; normalized activity (activation), % at 26.1 µM; 0.13% of 650,000 active; AID 1259310, 2017; in the data active means normalized activity above about 1.9%;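 further: purified mutant Fbw7 with reduced substrate affinity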
Target sequence (Q969H0 whole entry, looked up): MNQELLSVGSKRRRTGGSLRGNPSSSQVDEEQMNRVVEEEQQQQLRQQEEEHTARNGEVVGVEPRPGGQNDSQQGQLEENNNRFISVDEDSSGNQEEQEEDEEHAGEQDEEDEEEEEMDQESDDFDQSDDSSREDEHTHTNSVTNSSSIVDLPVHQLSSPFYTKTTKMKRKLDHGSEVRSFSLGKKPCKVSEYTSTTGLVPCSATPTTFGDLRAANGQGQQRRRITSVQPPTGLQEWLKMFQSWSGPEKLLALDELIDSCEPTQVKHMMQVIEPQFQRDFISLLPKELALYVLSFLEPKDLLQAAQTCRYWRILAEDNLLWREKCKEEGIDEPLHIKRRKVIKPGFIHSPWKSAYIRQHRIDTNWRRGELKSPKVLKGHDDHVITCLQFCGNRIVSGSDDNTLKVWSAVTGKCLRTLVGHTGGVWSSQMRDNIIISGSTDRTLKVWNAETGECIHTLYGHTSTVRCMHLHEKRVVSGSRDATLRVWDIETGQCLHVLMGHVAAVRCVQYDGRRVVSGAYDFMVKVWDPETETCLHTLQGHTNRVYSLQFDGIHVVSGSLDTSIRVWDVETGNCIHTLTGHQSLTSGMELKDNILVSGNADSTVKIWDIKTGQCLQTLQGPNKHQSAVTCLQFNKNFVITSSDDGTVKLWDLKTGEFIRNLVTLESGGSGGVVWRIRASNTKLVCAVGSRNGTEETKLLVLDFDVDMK
GPR151 confirm: GPR151 activators, triplicate retest, confirmation, cell-based, PathHunter beta-arrestin, luminescence; activation, % at 11.2 µM; GPR151 PathHunter beta-arrestin cells, 90 min; % of EA-reagent control over plate median; AID 1508609, 2020; 6,700 tested, under 10 active; shares compounds with GPR151 activ;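 active means mean percent activation across replicates above the confirmation screen cutoff of 4.91%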
GPR119 counter: GPR119 activators in beta-arrestin cells, counter-screen for GPR151 activator project, cell-based, PathHunter beta-arrestin, luminescence, triplicate; shares compounds with GPR151 activ; 90 min; 0 = compound-well median, 100 = enzyme-acceptor control; activation, % at 11.2 µM; 0.3% of 6,700 active;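 active means mean percent activation in the counterscreen above 29.09%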;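 further: counterscreen on off-target GPR119 to flag nonselective hits from the GPR151 activator screen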
Each line names hits and unclear results; the compound was inactive in the other large screens (follow-up assays come after a bar, where shown); ! = not confirmed by another sample.

O=Cc1cccc(-c2ccc(NCCN3CCOCC3)nc2)c1	GPR151 activ 5.2 | GPR151 confirm inactive | GPR119 counter inactive
O=C(CSc1nc(Nc2ccc3c(c2)OCO3)c2ccccc2n1)c1ccccc1	GPR151 activ 5.3 | GPR151 confirm inactive | GPR119 counter inactive
O=C1CC(Sc2nnnn2-c2ccccc2)C(=O)N1c1ccc(Cl)c(Cl)c1 (configuration not stated)	none
COc1ccc(CNC(=O)c2ccc(NC3=NC4CS(=O)(=O)CC4S3)cc2)cc1 (configuration not stated)	none
CC1=CC(C)(C)N(Cc2ccccc2)c2cc(C)ccc21	none
O=C(Nc1ccc2[nH]ncc2c1)[C@H]1CCCN1C(=O)C(O)c1ccc(Cl)cc1 (some centres not stated)	none
CC(C)c1ccc(NC(=O)COc2ccc(C(C)C)cc2)cc1	none
CC(C)C1=NOC(C(=O)N2CCC(CO)(Cc3cccc(C(F)(F)F)c3)CC2)C1 (configuration not stated)	GPR151 activ 5.2 | GPR151 confirm inactive | GPR119 counter inactive
Cc1ccc(NC(=O)/C(=C/c2cccc([N+](=O)[O-])c2)NC(=O)c2cccs2)c(Br)c1	GPR151 activ 6.9 | GPR151 confirm 5.5 | GPR119 counter inactive
COC(=O)c1ccc(/C=N/NC(=O)C2COc3ccccc3O2)cc1 (configuration not stated)	none
CCOc1ccc(NC(=O)CSC2=C(C#N)C(c3ccco3)C(C(=O)Nc3ccccc3)=C(C)N2)cc1 (configuration not stated)	GPR151 activ 5.0 | GPR151 confirm inactive | GPR119 counter inactive
CCc1cc(C(=O)Cc2ccc(OC)cc2)c(O)cc1O	none
CCOC(=O)c1c(NC(=O)COc2ccc(C)cc2)sc2c1CCCC2	GPR151 activ 5.1 | GPR151 confirm inactive | GPR119 counter inactive
CC(C)=CC[C@@H](O)C1=CC(=O)c2c(O)ccc(O)c2C1=O	MITF primary 75.1!, GPR151 activ 10.0! | GPR151 confirm inactive | GPR119 counter inactive
N#CC(C#N)=Cc1cn(CCC(=O)O)nc1-c1ccccc1	none
O=C(COc1ccc(Cl)cc1)Nc1ccc(NC(=O)c2ccco2)cc1	none
O=C(CC1C(=O)NCCN1CC(c1ccccc1)c1ccccc1)NC1CCC(O)CC1 (configuration not stated)	GPR151 activ 5.3 | GPR151 confirm inactive | GPR119 counter inactive
CCc1nn(CC(=O)NCCN(C)C2CCCCC2)c(=O)c2cc3sc(C)cc3n12	GPR151 activ 8.6 | GPR151 confirm inactive | GPR119 counter inactive
COc1ccc(/C(O)=C2\C(=O)C(=O)N(c3ccc(C)c(Br)c3)C2c2ccc(OC)cc2OC)cc1 (configuration not stated)	none
COc1ccc(C(=O)CC(=O)c2ccccc2O)cc1	none
Cc1ccc(/C=C2/SC(=S)N(CCC(=O)O)C2=O)o1	none
Cc1cccc(CCNC(=O)CCS(=O)(=O)c2ccc3c(c2)n(C)c(=O)c(=O)n3C)c1	none
O=C(N[C@H]1C[C@H]2C(=O)N[C@@H](CO)C(=O)N2C1)OCc1ccccc1	none
C=CCNC(=O)c1ccccc1NC(=O)CN(c1cccc([N+](=O)[O-])c1)S(C)(=O)=O	GPR151 activ 12.9 | GPR151 confirm inactive | GPR119 counter inactive
COc1ccc(CCNc2nc(Nc3ccc(C(F)(F)F)cc3)nc3c2ncn3-c2ccsc2)cc1	none
Cc1ccccc1CN1CCNC(=O)C1CC(=O)N1CCOc2ccccc2C1 (configuration not stated)	none
Cc1ccc(C(C(=O)NC(C)(C)C)N(Cc2ccccc2)C(=O)c2csnn2)o1 (configuration not stated)	none
O=C(O)C1CCCN(c2ncnc3scc(-c4ccccc4)c23)C1 (configuration not stated)	GPR151 activ 18 | GPR151 confirm inactive | GPR119 counter inactive
COCCNc1ccnc2c(-c3cccc(N(C)C)c3)cnn12	none
O=C(Nc1ccccc1F)C1CCCN(c2nnc(N3CCCC3=O)s2)C1 (configuration not stated)	GPR151 activ 5.0 | GPR151 confirm inactive | GPR119 counter inactive
NC(=O)NCC12CC3CC(CC(C3)C1)C2	none
CSc1ccc(/C=N\NC(=O)CNc2ccc(C)cc2)cc1	GPR151 activ 5.8 | GPR151 confirm inactive | GPR119 counter inactive
O=[N+]([O-])c1ccccc1S(=O)(=O)c1ccccc1[N+](=O)[O-]	GPR151 activ 5.5 | GPR151 confirm inactive | GPR119 counter inactive
COc1cc(/C=C2\SC(NC(C)=O)=NC2=O)cc(Br)c1OC(C)=O	GPR151 activ 7.4 | GPR151 confirm inactive | GPR119 counter inactive
COc1cccc(C(=O)Nc2cc(C(C)(C)C)ccc2C(C)=O)c1	GPR151 activ 5.2 | GPR151 confirm inactive | GPR119 counter inactive
CCOc1ccc(N/C=C/C(=O)c2ccco2)c([N+](=O)[O-])c1	none
COc1ccc(CCNC(=O)NC2CC(=O)N(c3cccc(F)c3)C2)cc1 (configuration not stated)	none
COCCNC(=O)c1cccc(OC2CCN(Cc3ccc(F)c(OC)c3)CC2)c1	none
CN(c1ccc(C(=O)N2CCCC2)cc1)S(=O)(=O)c1ccc(Cl)cc1	GPR151 activ 6.6 | GPR151 confirm inactive | GPR119 counter inactive
COc1ccc(CCNC(=O)c2cccc(Nc3nc4ccccc4n3C)n2)cc1	GPR151 activ 7.8 | GPR151 confirm inactive | GPR119 counter inactive
Cc1ccccc1CCNCc1c(C(=O)O)c(C)n(Cc2ccccc2C)c1C	none
COc1cccc(NS(=O)(=O)c2cc(C(=O)N3CCCC3)ccc2NCCc2ccc(OC)c(OC)c2)c1	none
COc1ccccc1-c1cnn2c(N3CCC[C@H]3CO)ccnc12	none
Cc1ccccc1C1NC(=S)NC2=C1C(=O)CC(C)(C)C2 (configuration not stated)	none
CCc1c(C)nc2cc(-c3cccs3)nn2c1N1CCC(O)CC1	GPR151 activ 6.2 | GPR151 confirm inactive | GPR119 counter inactive
CN(C(=O)c1coc(=O)c2ccccc12)c1ccccc1F	none
CN1CCN(C(=O)c2ccc(-c3nc(NCc4cccc(C(F)(F)F)c4)c4ncn(Cc5ccc(C(F)(F)F)cc5)c4n3)cc2)CC1	GPR151 activ 10.8 | GPR151 confirm inactive | GPR119 counter inactive
CCN(CC)S(=O)(=O)c1cc(C(=O)Oc2cccc(NC(=O)c3ccc(Br)cc3)c2)ccc1C	none
CC1(C)CC(=O)C(C=NCCc2cccc(Cl)c2)=C(O)C1	GPR151 activ 5.4 | GPR151 confirm inactive | GPR119 counter inactive
